Consider five molecules from PubChem BioAssay (EPA / NIEHS).

Holding throughout (settings): mRNA level, 48 h; actives raise or lower the signal
Read-out in assay [1]: Peroxisomal acyl-coenzyme A oxidase 1 (ACOX1) gene, ACOX1 (gene 51)
The experiment in a line: LTEA_HepaRG_ACOX1: Life Technologies and Expression Analysis (LTEA) Assay for Peroxisomal acyl-coenzyme A oxidase 1 (ACOX1) gene using HepaRG (AID 2283467). In short, it runs like this: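 Measured by qRT-PCR against three housekeeping genes: ACOX1 transcript change in human HepaRG cells after 48 h dosing. Concentrations ran up to 100 uM in half-log steps. Curves were fitted bidirectionally relative to 0.5% DMSO.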

Read-out in assay [2]: Alkaline Phosphatase, Placental (ALPP) gene, ALPP (gene 250)
Nature of the assay: LTEA_HepaRG_ALPP: Life Technologies and Expression Analysis (LTEA) Assay for Alkaline Phosphatase, Placental (ALPP) gene using HepaRG (AID 2283468).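 As to AC50: differentiated human HepaRG liver cells in serum-free induction medium.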 The essentials:
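ALPP transcript level, measured by qRT-PCR and normalized to three housekeeping genes (ACTB, GAPDH, POLR2A), after 48 h dosing of differentiated HepaRG in serum-free induction medium. Top concentration 100 uM with half-log dilutions (8 points, 0.5% DMSO, duplicates); bidirectional fitting relative to DMSO.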

Read-out in assay [3]: Bcl-2 (BAD) gene, BAD (gene 572)
Nature of the assay: LTEA_HepaRG_BAD: Life Technologies and Expression Analysis (LTEA) Assay for Bcl-2 (BAD) gene using HepaRG (AID 2283469). The essentials:
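BAD transcript change, measured by qRT-PCR against three housekeeping genes and fitted in both directions relative to 0.5% DMSO, after 48 h chemical treatment of human HepaRG liver cells at concentrations up to 100 uM.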

Read-out in assay [4]: adenosine kinase (ADK) gene, ADK (gene 132)
The experiment in a line: LTEA_HepaRG_ADK: Life Technologies and Expression Analysis (LTEA) Assay for adenosine kinase (ADK) gene using HepaRG (AID 2283471). The essentials: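 Following 48 h exposure of HepaRG cells in 0.5% DMSO (top concentration 100 uM, duplicate wells), ADK mRNA induction or suppression was measured by qRT-PCR, normalised to ACTB/GAPDH/POLR2A, and fitted bidirectionally relative to vehicle.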

Read-out in assay [5]: Alpha-fetoprotein (AFP) gene, AFP (gene 174)
The experiment in a line: LTEA_HepaRG_AFP: Life Technologies and Expression Analysis (LTEA) Assay for Alpha-fetoprotein (AFP) gene using HepaRG (AID 2283472). In short, it runs like this: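 After a 48 h plating period, cells are moved to serum-free induction medium and dosed in duplicate (100 uM maximum, half-log dilutions, 0.5% DMSO) for another 48 h. Total RNA goes to TaqMan qRT-PCR; AFP signal is housekeeping-normalized.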

Read-out in a further assay: BCL2L11 (gene 10018)
Nature of the assay: LTEA_HepaRG_BCL2L11: Life Technologies and Expression Analysis (LTEA) Assay for Bcl-2 (BCL2L11) gene using HepaRG (AID 2283473). In short, it runs like this:
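BCL2L11 transcript levels are measured by Fluidigm qRT-PCR, normalized to three housekeeping genes. HepaRG cultures were plated 48 h, then treated 48 h with test chemical (top 100 uM, half-log, 0.5% DMSO vehicle); curves were fitted bidirectionally against DMSO.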

Read-out in assay [6]: Apolipoprotein A-V (APOA5) gene, APOA5 (gene 116519)
The experiment in a line: LTEA_HepaRG_APOA5: Life Technologies and Expression Analysis (LTEA) Assay for Apolipoprotein A-V (APOA5) gene using HepaRG (AID 2283474). The essentials: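 APOA5 transcript levels were quantified by qRT-PCR, normalized to three housekeeping genes, after 48 h chemical treatment of HepaRG cells (8 points, 100 uM maximum, half-log steps, 0.5% DMSO). Curves fitted in both directions against vehicle.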

Read-out in assay [7]: Apoptosis regulator Bcl-2 (Homo sapiens) (UniProt P10415)
The experiment in a line: LTEA_HepaRG_BCL2: Life Technologies and Expression Analysis (LTEA) Assay for Bcl-2 gene using HepaRG (AID 2283475).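 Also: BCL2 transcript by TaqMan qRT-PCR normalised to ACTB GAPDH and POLR2A.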 The essentials:
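Expression change of BCL2 mRNA in HepaRG after 48 h dosing, quantified by TaqMan qRT-PCR against three endogenous controls. Concentration-response used eight points up to 100 uM, vehicle 0.5% DMSO.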

Read-out in assay [8]: Bcl-2 (BID) gene, BID (gene 637)
Nature of the assay: LTEA_HepaRG_BID: Life Technologies and Expression Analysis (LTEA) Assay for Bcl-2 (BID) gene using HepaRG (AID 2283476). In short, it runs like this:
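Gain or loss of BID expression is fitted relative to 0.5% DMSO vehicle. Human HepaRG liver cells received a 48 h chemical exposure over an eight-point concentration range.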

Read-out in a further assay: Caspase-3 (Homo sapiens) (UniProt P42574)
The experiment in a line: LTEA_HepaRG_CASP3: Life Technologies and Expression Analysis (LTEA) Assay for cysteine-aspartic acid protease (CASP3) using HepaRG (AID 2283477). In short, it runs like this:
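Expression of CASP3 was quantified by TaqMan qRT-PCR against three housekeeping genes (ACTB, GAPDH, POLR2A), bidirectionally versus 0.5% DMSO. HepaRG cultures received compounds in duplicate, top 100 uM with half-log steps, for 48 h in serum-free induction medium.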

Read-out in assay [9]: Cytochrome P450 (CYP24A1), CYP24A1 (gene 1591)
Nature of the assay: LTEA_HepaRG_CYP24A1: Life Technologies and Expression Analysis (LTEA) Assay for Cytochrome P450 (CYP24A1) using HepaRG (AID 2283478). The essentials:
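mRNA of CYP24A1 quantified by TaqMan qRT-PCR (ACTB/GAPDH/POLR2A normalization) after 48 h chemical exposure of HepaRG cells, top concentration 100 uM, half-log steps, 0.5% DMSO vehicle, duplicates. Curves fitted bidirectionally against DMSO baseline.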

Read-out in assay [10]: cysteine-aspartic acid protease (CASP8), CASP8 (gene 841)
Nature of the assay: LTEA_HepaRG_CASP8: Life Technologies and Expression Analysis (LTEA) Assay for cysteine-aspartic acid protease (CASP8) using HepaRG (AID 2283480). The essentials: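 HepaRG, 48 h exposure, duplicate wells; 8 conc, half-log from 100 uM, 0.5% DMSO. Serum-free induction medium. CASP8 mRNA by TaqMan qRT-PCR, norm. ACTB/GAPDH/POLR2A; gain/loss fitted vs DMSO.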

Read-out in assay [11]: Cytochrome P450 (CYP2B6), CYP2B6 (gene 1555)
The experiment in a line: LTEA_HepaRG_CYP2B6: Life Technologies and Expression Analysis (LTEA) Assay for Cytochrome P450 (CYP2B6) using HepaRG (AID 2283481). In short, it runs like this: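 CYP2B6 transcript level quantified by qRT-PCR against three housekeeping genes, fitted bidirectionally relative to DMSO. HepaRG cultures received chemicals for 48 h, 8-point half-log series from 100 uM in 0.5% DMSO, duplicate wells, serum-free induction medium.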

Read-out in assay [12]: Cytochrome P450 2C19 (Homo sapiens) (UniProt P33261)
The experiment in a line: LTEA_HepaRG_CYP2C19: Life Technologies and Expression Analysis (LTEA) Assay for CYP2C19 using HepaRG (AID 2283482). In short, it runs like this:
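CYP2C19 transcript levels by qRT-PCR, normalized to three housekeeping genes, in HepaRG cells after 48 h chemical exposure. Eight-point half-log series topping at 100 uM, 0.5% DMSO vehicle. Increases and decreases both fitted against DMSO.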

Read-out in another assay: CYP2C8 (gene 1558)
The experiment in a line: LTEA_HepaRG_CYP2C8: Life Technologies and Expression Analysis (LTEA) Assay for CYP2C8 using HepaRG (AID 2283483). The essentials:
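CYP2C8 mRNA induction or loss, by qRT-PCR normalized to ACTB/GAPDH/POLR2A, is read in HepaRG cells after 48 h treatment. Concentrations run from 100 uM down in half-log dilutions, with 0.5% DMSO as vehicle and baseline.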

Read-out in the next assay: CYP2C9 (gene 1559)
The experiment in a line: LTEA_HepaRG_CYP2C9: Life Technologies and Expression Analysis (LTEA) Assay for CYP2C9 using HepaRG (AID 2283484). The essentials: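 Cells plated 48 h, switched to serum-free induction medium, then treated in duplicate for 48 h at eight concentrations (max 100 uM, 0.5% DMSO). RNA then analysed by qRT-PCR for CYP2C9; curves fitted in both directions relative to DMSO.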

Read-out in the next assay: CYP2E1 (gene 1571)
Nature of the assay: LTEA_HepaRG_CYP2E1: Life Technologies and Expression Analysis (LTEA) Assay for CYP2E1 using HepaRG (AID 2283485). In short, it runs like this:
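Differentiated HepaRG cells were treated in duplicate for 48 h with chemicals in 0.5% DMSO, from 100 uM downward in half-log dilutions. RNA was then analysed by qRT-PCR for CYP2E1 induction or loss.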

Read-out in a further assay: CYP4A11 (gene 1579)
The experiment in a line: LTEA_HepaRG_CYP4A11: Life Technologies and Expression Analysis (LTEA) Assay for CYP4A11 using HepaRG (AID 2283486). In short, it runs like this: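 Readout is CYP4A11 transcript level by qRT-PCR, normalized to three housekeeping genes and fitted bidirectionally against 0.5% DMSO. Human HepaRG cells were treated 48 h, in duplicate, with an 8-point half-log series topping at 100 uM.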

The source made the active and inactive calls. The calls were made as follows: active = hit-call score of the fitted dose curve at least 0.9, where 1 is the maximum; inactive = score below 0.9.

Sequence of Caspase-3 (Homo sapiens) (P42574 whole entry, looked up): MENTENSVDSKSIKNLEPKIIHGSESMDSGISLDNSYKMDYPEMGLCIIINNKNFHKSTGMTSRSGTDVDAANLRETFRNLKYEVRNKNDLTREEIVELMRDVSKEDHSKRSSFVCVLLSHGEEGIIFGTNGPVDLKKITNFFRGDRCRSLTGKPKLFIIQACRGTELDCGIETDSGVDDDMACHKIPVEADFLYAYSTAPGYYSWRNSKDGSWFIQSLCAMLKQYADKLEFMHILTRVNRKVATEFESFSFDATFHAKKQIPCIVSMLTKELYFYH
Sequence of Apoptosis regulator Bcl-2 (Homo sapiens) (P10415 whole entry, looked up): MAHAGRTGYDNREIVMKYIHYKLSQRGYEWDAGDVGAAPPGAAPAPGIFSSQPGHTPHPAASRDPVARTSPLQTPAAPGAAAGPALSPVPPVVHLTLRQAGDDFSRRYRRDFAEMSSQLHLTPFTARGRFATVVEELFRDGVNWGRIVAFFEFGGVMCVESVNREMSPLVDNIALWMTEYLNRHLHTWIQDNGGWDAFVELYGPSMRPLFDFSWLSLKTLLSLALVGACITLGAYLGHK
Sequence of Cytochrome P450 2C19 (Homo sapiens) (P33261 whole entry, looked up): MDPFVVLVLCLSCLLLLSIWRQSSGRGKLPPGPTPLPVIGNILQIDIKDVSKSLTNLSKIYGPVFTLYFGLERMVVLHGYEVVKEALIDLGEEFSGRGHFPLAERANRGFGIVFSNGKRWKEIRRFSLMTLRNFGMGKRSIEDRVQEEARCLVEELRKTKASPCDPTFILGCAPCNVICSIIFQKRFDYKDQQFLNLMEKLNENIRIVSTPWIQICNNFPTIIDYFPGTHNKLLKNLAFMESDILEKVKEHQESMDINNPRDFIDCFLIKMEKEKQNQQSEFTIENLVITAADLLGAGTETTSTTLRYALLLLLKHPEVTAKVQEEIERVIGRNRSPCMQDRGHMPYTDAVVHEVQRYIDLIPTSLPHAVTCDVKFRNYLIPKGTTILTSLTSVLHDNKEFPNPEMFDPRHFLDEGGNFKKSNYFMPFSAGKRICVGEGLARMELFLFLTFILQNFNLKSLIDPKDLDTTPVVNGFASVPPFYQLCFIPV

Take `CCCCC(CC)CO` (centres undefined): the outcome (in assay [1]; in [2]; in [3]; in [4]; in assay [5]; with BCL2L11 (gene 10018)) was inactive. For the same molecule, the result (in assay [6]; in assay [7]; in assay [8]; with Caspase-3 (Homo sapiens); in assay [9]; in assay [10]) was inactive. For the same molecule, the molecule was classed as inactive (in assay [11]; in assay [12]; in the assay with CYP2C8 (gene 1558); in the assay with CYP2C9 (gene 1559); in the assay with CYP2E1 (gene 1571); with CYP4A11 (gene 1579)).

Turning to `S=c1[nH]c2ccccc2s1`, the outcome (in assay [1]; in assay [2]; in assay [3]; in assay [4]; in [5]; in the assay with BCL2L11 (gene 10018)) was inactive. Further, the outcome (in [6]; in [7]; in assay [8]; with Caspase-3 (Homo sapiens); in assay [9]; in [10]) was inactive. For the same molecule, the outcome (in [11]; in assay [12]; in the assay with CYP2C8 (gene 1558); in the assay with CYP2C9 (gene 1559); in the assay with CYP2E1 (gene 1571); with CYP4A11 (gene 1579)) was inactive.

On to `CCCCCCCCCCCCCCCCO`, for which the call (in assay [1]; in assay [2]; in assay [3]; in [4]; in assay [5]; in the assay with BCL2L11 (gene 10018)) was inactive. Moreover, the molecule was classed as inactive (in assay [6]; in assay [7]; in [8]; with Caspase-3 (Homo sapiens); in assay [9]; in assay [10]). Also, the call (in [12]; in the assay with CYP2C8 (gene 1558); in the assay with CYP2C9 (gene 1559)) was inactive. Besides, the concentration at half-maximal activity (AC50) with CYP2E1 (gene 1571) is 50 µM (active); in the assay with CYP4A11 (gene 1579) it was 16.8 µM (active).

For `CCN(CC)CCOc1ccc(C(=C(Cl)c2ccccc2)c2ccccc2)cc1`, the concentration at half-maximal activity (AC50) was 13.3 µM (active) in [1]; 22.6 µM (active) in assay [2]; 17.9 µM (active) in assay [5]; 76.5 µM (active) with BCL2L11 (gene 10018); 3.32 µM (active) in [11]; 80.9 µM (active) in the assay with CYP2C9 (gene 1559). Moreover, the AC50 with CYP2E1 (gene 1571) was 14.6 µM (active); in the assay with CYP4A11 (gene 1579) it was 19.3 µM (active). For the same molecule, the result (in assay [3]; in [4]; in assay [6]; in assay [7]; in assay [8]; with Caspase-3 (Homo sapiens)) was inactive. Further, the result (in assay [9]; in [10]; in assay [12]; in the assay with CYP2C8 (gene 1558)) was inactive.

Consider `O=C(O)c1[nH]n(-c2ccc(S(=O)(=O)O)cc2)c(=O)c1N=Nc1ccc(S(=O)(=O)O)cc1`, for which the molecule was classed as inactive (in assay [1]; in [2]; in assay [3]; in assay [4]; in [5]; with BCL2L11 (gene 10018)). The molecule was classed as inactive (in assay [6]; in assay [7]; in assay [8]; in the assay with Caspase-3 (Homo sapiens); in assay [9]; in [10]). Also, the molecule was called inactive (in [11]; in assay [12]; with CYP2C8 (gene 1558); in the assay with CYP2C9 (gene 1559); with CYP2E1 (gene 1571); with CYP4A11 (gene 1579)).
